# Screening results from PubChem.
# Sm TGR inh – inhibitors of Schistosoma mansoni thioredoxin glutathione reductase; purified TGR, DTNB reduction, TNB absorbance 405 nm; Potency, µM (highest dose often 114 µM), for the others: top-dose activity change, negative = inhibition, most hits filed as inhibitors; hit rate 3% among 360,000; AID 485364; further: on the % scale 0 is the no-effect control and ±100 the full control effect; nearly all actives have a fitted effect of over 60% in size
#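 First, TGR (20 nM dispensed) and NADPH were mixed with compound. Second, a 15 min room-temperature incubation followed. Third, further NADPH and then DTNB were added to start the reaction. Finally, TNB absorbance was monitored kinetically.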
# Pf growth 48h – inhibits P. falciparum growth in the first generation, 48 h | P. falciparum luciferase growth in erythrocytes, 48 h | Potency, µM (doses to about 28.7 µM), for inactives: at the highest dose activity change, negative = inhibition, actives largely listed as inhibitors | hit rate 5.9% among 310,000 | AID 504832; further: on the % scale 0 is the no-effect control and ±100 the full control effect
#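 Read-out is firefly luciferase luminescence from an integrated reporter in P. falciparum, so falling signal marks reduced parasite growth. Infected erythrocytes were at 2% hematocrit and 0.1% parasitemia (final) in Albumax-supplemented RPMI 1640.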
# Pf growth 96h – P. falciparum growth inhibition at 96 hours; Potency, µM (highest dose often 28.7 µM), without a hit: at the top dose activity change, negative = inhibition, actives largely listed as inhibitors; AID 504834; hit rate 6.9% among 320,000; P. falciparum luciferase reporter growth, 96 h; further: on the % scale 0 is the no-effect control and ±100 the full control effect
#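 Erythrocytes infected with luciferase-expressing P. falciparum were dispensed at 2% hematocrit and 0.05% parasitemia (final), then incubated with compounds 96 hours at 37 C in 5% CO2. Luminescence after detection reagent addition reported growth.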
# SARS PLP yeast – SARS-CoV PLP inhibition in yeast | S. cerevisiae expressing SARS-CoV PLpro, growth rescue | Potency, µM (titrated, usually from 32.9 µM), inactives show at the highest dose activity, positive = growth rescue, usual class: activators | hit rate 0.19% among 330,000 | AID 485353; calls by dose curve; further: 0% is about no effect; nearly all actives have a fitted effect of over 55% in size
# An asterisk follows results filed as active; i = inactive; ? = inconclusive; . = no result shown; [ ] = remark or other dose. An excerpt weighted towards active compounds, which were near 12% of everything screened. Unless noted, the call rests on the fitted dose curve; in most records, active means well fitted curve in the direction sought with a large enough effect; inconclusive means small, poorly fitted or top-dose-only effect, or another doubt; inactive means no such curve, though single readings can be large; an effect the other way counts as inactive or inconclusive. Potency means the concentration at half of the fitted maximal effect.
SMILES,Sm TGR inh,Pf growth 48h,Pf growth 96h,SARS PLP yeast
CCC(=O)c1cc(F)ccc1OCC(=O)N1CCN(c2ccc(F)cc2)CC1,-3%,-10%,10%,-1%
COc1ccccc1N(C(=O)c1ccco1)C(C(=O)NC1CCCC1)c1ccc(N2CCOCC2)cc1 (centres undefined),7%,?,16%,0%
CCOC(=O)c1[nH]c2ccccc2c1NC(=O)c1ccc(OC)c(OC)c1,-10%,.,.,.
COC(=O)c1sccc1NC(=O)Nc1cccc(Cl)c1Cl,-1%,1%,77%,1%
CC(OC(=O)c1c2c(nc3ccccc13)/C(=C\c1ccc3c(c1)OCO3)CCC2)C(=O)Nc1ccc(S(N)(=O)=O)cc1 (centres undefined),-3%,?,?,20%
COCCN(C(=S)Nc1cccc(OC)c1)C1CCN(C(C)C)CC1,0%,1%,13µM*,-31%
CCCN(CC1CC1)C(=O)COC(=O)c1[nH]c(C)c(C(=O)OCC)c1C,0%,.,12µM*,-2%
O=C(NNC(=O)c1cccnc1SCc1cccc([N+](=O)[O-])c1)c1ccccn1,-1%,5.2µM*,98%,-2%
FC(F)(F)c1ccc(C2[C@H]3CN(Cc4cccnc4)[C@H](c4ccccc4)C34CC2(c2ccccc2)C4)cc1 (some centres undefined),-20%,2.9µM*,2.3µM*,-4%
CSc1nc(N)c(N=Nc2ccc([As](=O)(O)O)cc2)c(=O)[nH]1,0.32µM*,2.6µM*,?,1%
COc1cc(NC(=O)COc2cccc(OC)c2)cc(OC)c1,0%,9%,5.2µM*,2%
CN(CC(=O)NCc1ccccn1)S(=O)(=O)c1ccccc1,5%,1%,11%,10%
COc1ccc(NC(=O)Nc2cccc(C(F)(F)F)c2)cn1,1%,13µM*,?,-13%
O=C(Cn1ncc(Cl)c(Cl)c1=O)N1CCN(Cc2ccccc2)CC1,8.9µM*,?,?,0%
COc1ccc2c(c1)CCN=C2Cc1ccc(OC)c(OC)c1,-17%,?,13µM*,9%
CCCCn1c(C)cc(C)c(S(=O)(=O)c2ccccc2C)c1=O,5%,.,15µM*,-15%
Cc1ccc(/C=N/NC(=O)Cc2ccc(O)cc2)s1,-1%,6%,7.4µM*,1%
C=C1C(=O)[C@@]23[C@H](O)C[C@@H]4C(C)(C)CC[C@H](O)[C@]4(C)[C@@H]2C[C@H](O)[C@@H]1[C@H]3O,10µM*,9.3µM*,4.1µM*,4%
O=C(Cn1cc(SCc2c(F)cccc2Cl)c2ccccc21)N1CCCCCC1,7%,.,.,.
CC(=O)OCC1=C(C(=O)O)N2C(=O)C(NC(=O)c3ccc(COc4ccc(Cl)cc4)o3)C2SC1 (centres undefined),22µM*,37%,74%,8%
Cc1ccc(-n2c(=O)c3ccccc3n(CC(=O)Nc3cccc(C(F)(F)F)c3)c2=O)cc1,-2%,.,.,.
Cc1ccc(NC2CCCN(C(=O)c3cn4cc(Cl)ccc4n3)C2)cc1C (centres undefined),-11%,6%,-16%,6%
Cc1ccc(CSc2nc3ccccc3c(=O)n2C)cc1,-11%,-20%,-13%,0%
COC(=O)C1=C(c2ccccc2OCc2ccccc2)C[C@@H]2CC[C@H]1N2C(=O)NCc1ccc(C(F)(F)F)cc1,-8%,13µM*,?,2%
CCC1CCCCN1CCCNC(=O)CSc1nc2nc(C)c(Cc3ccc(C)cc3)c(C)n2n1 (centres undefined),8%,?,30%,-3%
SMILES,Sm TGR inh,Pf growth 48h,Pf growth 96h,SARS PLP yeast
Cc1csc(NC(=O)c2ccc(Cl)nc2)n1,-4%,.,102%,0%
Cc1nccn1S(=O)(=O)c1ccc(Br)cc1Br,-29%,1.9µM*,13µM*,-9%
Clc1ccc(-c2nnnn2-c2ccc(Cl)cc2)cc1,7%,-12%,4%,-2%
O=C(O)c1cccnc1Sc1ccc(Br)cc1,11%,-1%,-3%,-1%
Cc1ccc(S(=O)(=O)Cn2nnnc2C(CC(C)C)N2CCN(C)CC2)cc1 (centres undefined),-11%,?,i,0%
Cc1ccc(NC(=O)CSc2nc3ncccc3[nH]2)cc1F,0%,.,.,.
CCCNC(=O)c1cn(CC)c2cc(N3CCN(C)CC3)c(F)cc2c1=O,3%,.,?,0%
COc1ccc(OC)c(NC(=O)CSc2nc3n[nH]c(C)c3c(=N)n2-c2cccc(Cl)c2C)c1,0%,?,?,0%
N#Cc1c[nH]n2c(NC3CCCCC3)c(-c3ccccc3F)nc12,-7%,.,.,.
COc1ccccc1-c1cn[nH]c1-c1ccc(OCc2ccccc2)cc1O,18%,6.6µM*,3.7µM*,-11%
CCOc1ccc(-n2cc(C(=O)c3cc(Cl)ccc3O)cc(C#N)c2=O)cc1,1%,-26%,?,-9%
CCc1ccccc1NC(=O)CSc1nc2n[nH]c(C)c2c(=N)n1-c1cccc(OC)c1,5%,13µM*,.,18%
Cc1ccc(CN(C)c2nc(-c3cccnc3)nc3ccccc23)o1,40µM*,?,12µM*,-1%
Cc1ccccc1Nc1nc(-c2cccnc2)nc2ccccc12,-8%,?,?,-5%
CCOC(=O)c1c(-c2ccc(F)cc2)csc1NC(=O)c1c(-c2ccccc2)noc1C,-10%,?,-1%,3%
CN(C)CCCNC(=O)c1cc(Br)ccc1O,-1%,-4%,0%,-1%
CCOC(=O)c1cccc(C2=CC(=O)C[C@H](c3ccc(Cl)cc3)C2)c1,-1%,13µM*,?,1%
O=S(=O)(c1ccc(S(=O)(=O)N2CCCC2)cc1)N1CCCCC1,-5%,21%,11%,-6%
Cc1ccc(C(=O)c2cc([N+](=O)[O-])ccc2N2CC(C)OC(C)C2)cc1 (centres undefined),-1%,9.3µM*,?,-3%
CN1C/C(=C/c2ccsc2)C(=O)/C(=C/c2ccsc2)C1,?,2%,?,-11%
Cn1c(N)c(C(=O)COC(=O)c2cc(-c3ccco3)nc3ccccc23)c(=O)n(C)c1=O,8.9µM*,?,?,-25%
CC(C)(C)NC(=O)N1CCn2cccc2C1c1ccccc1F (centres undefined),-18%,-3%,?,-1%
Cc1cccc(NS(=O)(=O)c2ccc(C(=O)NCC3(N4CCCCC4)CCCCC3)cc2)c1C,6%,2.6µM*,0%,.
CN(C)/C(=N\S(=O)(=O)c1ccc(Cl)cc1)c1ccc(F)cc1,-1%,0%,15%,2%
Cc1cc(C)n2nc(SCC(=O)NC(=O)c3ccccc3Cl)nc2n1,0%,4%,24%,2%
SMILES,Sm TGR inh,Pf growth 48h,Pf growth 96h,SARS PLP yeast
CCOc1ccc(S(=O)(=O)N2CCC(C(=O)OC(C)C(=O)N3CCOCC3)CC2)cc1 (centres undefined),-13%,-14%,-16%,7%
CCCCN(C)CCNC(=O)c1ccc2c(c1)NC(=O)CN2,1%,.,.,.
COc1ccc(NC(=O)C(CC(C)C)NC(=O)C2CCCCC2)cc1 (centres undefined),-12%,.,.,.
Cc1cc(NC(=O)c2ccco2)ncc1NC(=O)Cc1ccccc1,-2%,79%,8.3µM*,-2%
Cc1cccc(Nc2nc(N)nc(CCl)n2)c1C,-5%,?,1.5µM*,4%
CC(C)n1cc(C(=O)c2cc(Br)ccc2O)cc(C#N)c1=O,-28%,.,2.6µM*,13%
Cc1nn(-c2ccc(N3CCCC3)nn2)c(C)c1CCC(=O)N1CCN(c2ccccc2F)CC1,3%,.,.,.
C#CCN(CC=C)C(=O)c1ccc(OC2CCN(S(=O)(=O)N(C)C)CC2)cc1,-16%,2%,?,-1%
